Rows were chosen to be rich in hits. Some 12% of all compounds tested hit in one or more screens of this group.
HP1b chromo inh: blocks HP1-beta chromodomain binding to methylated histone tails | Potency, µM (highest dose often 114 µM), most hits filed as inhibitors | AlphaScreen HP1-beta / biotin-H3K9me3 peptide binding | AID 540317 | 390,000 tested, 0.56% active | P83916; also: nearly all actives have a fitted effect of over 70% in size
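HP1-beta protein (50 nM final) preincubated 30 min at room temperature with biotinylated H3(1-18)K9me3 peptide (50 nM) in PBS pH 7.4, 0.01% Tween-20, then compound added for 30 min. AlphaScreen streptavidin donor/nickel chelate acceptor beads (10 ug/mL final), 30 min dark, luminescence read.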
G9a inh: blocks human histone lysine methyltransferase G9a | Q96KQ7 | G9a H3K9 monomethylation, AlphaScreen, 2 h | Potency, µM (doses to about 102 µM), actives largely listed as inhibitors | 350,000 tested, 8.8% active | AID 504332; also: nearly all actives have a fitted effect of over 75% in size
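Enzyme 20 nM + cpd, 15 min RT; add b-H3K9 pep 500 nM / SAM 20 uM; 2 h RT; anti-H3K9me1 Ab 0.5 ug/mL + SA donor / anti-rabbit acceptor beads 20 ug/mL each, 10 min; AlphaScreen read.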
JMJD2A Tudor: inhibitors of human JMJD2A Tudor domain | Potency, µM (top dose mostly 114 µM), usual class: inhibitors | AID 504339 | 390,000 tested, 4.4% active | AlphaScreen JMJD2A-Tudor / H3K4me3 peptide binding | O75164; also: nearly all actives have a fitted effect of over 50% in size
BAZ2B block: inhibitors of human BAZ2B bromodomain; AlphaScreen BAZ2B-H3K14Ac peptide displacement; Potency, µM (doses to about 114 µM), most hits filed as inhibitors; 360,000 tested, 4.4% active; also: nearly all actives have a fitted effect of over 60% in size
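AlphaScreen luminescence quantifies BAZ2B engagement of H3K14Ac peptide; the protein and biotinylated peptide are both at 50 nM final, buffer PBS pH 7.4 with 0.01% Tween-20, all steps at room temperature.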
PLK1 PBD block: inhibitors of human PLK1 polo-box domain binding; AID 720504; 360,000 tested, 2.8% active; Plk1 PBD binding of FITC phosphopeptide, fluorescence polarization; P53350; Potency, µM, actives largely listed as inhibitors; also: series mostly up to about 57 µM; nearly all actives have a fitted effect of over 65% in size
PI5P4K alpha inh: inhibitors of human PI5P4K alpha. 330,000 tested, 1.2% active. P48426. max response, %. PI5P4Kalpha enzyme, ADP-Glo luminescence, 60 min; active compounds read low; active = max response of -50% or lower; inconclusive = between -30% and -50%; inactive = -30% or higher; also: value at the top dose of about 77 µM
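Enzyme plus substrate dispensed, test compounds pinned in, then ATP (5 microM final) added. After 60 min at RT, ADP-Glo reagent 1 for 45 min and reagent 2 for 30 min preceded luminescence imaging.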
A number is an active result; [ ] = dose if it differs, or a comment. Unless noted, calls follow the shape of the dose curve; as a rule, active = well fitted curve in the direction sought with a large enough effect; inconclusive = small, poorly fitted or top-dose-only effect, or another doubt; inactive = no such curve, though single readings can be large; an effect the other way counts as inactive or inconclusive.

For O=C(O)c1ccccc1N=Cc1c(O)n(-c2nccs2)c(=O)c2ccccc12 the results were HP1b chromo inh inactive, G9a inh inactive, JMJD2A Tudor inactive, BAZ2B block inactive, PLK1 PBD block inconclusive and PI5P4K alpha inh inactive.
Screening COc1cccc(Cn2c(=O)c(C)nc3cnc(OCc4ccccc4)nc32)c1 returned G9a inh inactive[12.7 µM].
`CCOc1ccc(NC(=O)Cn2nnc(-c3ccccc3NC(=O)c3cccs3)n2)cc1` gave HP1b chromo inh inactive, G9a inh inactive, JMJD2A Tudor 56µM, BAZ2B block inactive, PLK1 PBD block inconclusive and PI5P4K alpha inh inactive.
Screening CCOC(=O)C(=Cc1ccc2c(c1)OCO2)c1ccccc1 returned HP1b chromo inh inactive, JMJD2A Tudor inactive, PLK1 PBD block inactive and PI5P4K alpha inh inactive.
For CON=C1C=C(C)C(=O)C(C)=C1C the results were HP1b chromo inh inactive, JMJD2A Tudor inactive, PLK1 PBD block inactive and PI5P4K alpha inh inactive.
`COc1ccc2c(c1OC)C(=O)N1N=C(c3ccc(-c4ccccc4)cc3)CC21` (stereo not given) gave HP1b chromo inh inactive, G9a inh inactive, JMJD2A Tudor inactive, BAZ2B block inactive, PLK1 PBD block inactive and PI5P4K alpha inh inactive.
O=C1/C(=C2\C(=O)N(Cc3ccc(F)cc3)c3ccccc32)SC(=S)N1CCS(=O)(=O)O was read as HP1b chromo inh inconclusive, G9a inh inconclusive, JMJD2A Tudor 10µM, BAZ2B block 14µM, PLK1 PBD block 21µM and PI5P4K alpha inh inactive.
O=C(CN1CCN(Cc2ccccc2)CC1)N1CCCc2ccccc21 was read as HP1b chromo inh inconclusive, G9a inh inconclusive, JMJD2A Tudor 4.5µM, BAZ2B block 20µM, PLK1 PBD block inactive and PI5P4K alpha inh inactive.
C=CCOc1cccc(C2/C(=C(\O)c3ccc4c(c3)OCCO4)C(=O)C(=O)N2CCN2CCOCC2)c1 (stereo not given) was read as HP1b chromo inh inactive, G9a inh 40µM, JMJD2A Tudor inactive, BAZ2B block inconclusive, PLK1 PBD block inactive and PI5P4K alpha inh inactive.
`CCOc1ccc2nc(NC(=O)c3ccc(OCC4CCCO4)cc3)sc2c1` (stereo not given) gave HP1b chromo inh inactive, G9a inh 45µM, JMJD2A Tudor inactive, BAZ2B block inactive, PLK1 PBD block inactive and PI5P4K alpha inh inactive.
Screening O=P(OCC1CCCO1)(OCC1CCCO1)OCC1CCCO1 (stereo not given) returned HP1b chromo inh inactive, JMJD2A Tudor inactive, PLK1 PBD block inactive and PI5P4K alpha inh inactive.
Screening O=c1c([N+](=O)[O-])c(O)c2ccccc2n1Cc1ccccc1 returned HP1b chromo inh inactive, G9a inh 28.2µM, JMJD2A Tudor inactive, BAZ2B block inactive, PLK1 PBD block inactive and PI5P4K alpha inh inactive.
For COc1ccccc1N1CCN(S(=O)(=O)c2ccc(-n3cnnn3)cc2)CC1 the results were HP1b chromo inh inactive, G9a inh inactive, JMJD2A Tudor inactive, BAZ2B block inconclusive, PLK1 PBD block inactive and PI5P4K alpha inh inactive.
Cc1ccc(NC(=O)Nc2nnc(N(C)Cc3ccccc3)s2)cc1 was read as HP1b chromo inh inactive, G9a inh inactive, JMJD2A Tudor inactive and BAZ2B block inactive.
Screening CNC1C(O)C(OC2C(N)CC(N)C(OC3OC(CN)=CCC3N)C2O)OCC1(C)O (stereo not given) returned G9a inh inactive[12.7 µM].
CCn1c(SCC(=O)Nc2cccc(OC)c2)nc2ccccc2c1=O was read as HP1b chromo inh inactive, G9a inh inactive, JMJD2A Tudor inactive, BAZ2B block inactive, PLK1 PBD block inactive and PI5P4K alpha inh inactive.
`CCOc1ccccc1N(C)S(=O)(=O)c1ccc2c(c1)CCN2C(=O)CCC(=O)O` gave HP1b chromo inh inactive, G9a inh inactive, JMJD2A Tudor inactive, BAZ2B block inactive, PLK1 PBD block inactive and PI5P4K alpha inh inactive.
`O=C(NC(=S)N1CCN(c2ccccn2)CC1)c1ccco1` gave HP1b chromo inh inactive, G9a inh 56µM, JMJD2A Tudor inactive, BAZ2B block inconclusive, PLK1 PBD block inactive and PI5P4K alpha inh inactive.
`CCC(=O)Nc1nc(C)c(-c2csc(Nc3ccc(S(=O)(=O)Nc4cc(C)on4)cc3)n2)s1` gave G9a inh 50µM and BAZ2B block inactive.
CN1C(=O)S/C(=C/c2cccn2-c2cccc(C(=O)O)c2)C1=O was read as HP1b chromo inh inactive, G9a inh inactive, JMJD2A Tudor inactive, BAZ2B block inconclusive, PLK1 PBD block inactive and PI5P4K alpha inh inactive.
Screening O=C(CNc1ccc2ccccc2c1)N/N=C/c1ccc([N+](=O)[O-])o1 returned HP1b chromo inh inactive, G9a inh 2.51µM, JMJD2A Tudor inactive, BAZ2B block inactive, PLK1 PBD block inactive and PI5P4K alpha inh inactive.
`O=C(N/N=C\c1ccc(-c2ccc([N+](=O)[O-])cc2)o1)C1COc2ccccc2O1` (stereo not given) gave HP1b chromo inh inactive, G9a inh inactive, JMJD2A Tudor inactive, BAZ2B block inactive, PLK1 PBD block inactive and PI5P4K alpha inh inactive.
Screening Nc1ccccc1SCc1csc(-c2ccc(Cl)cc2)n1 returned HP1b chromo inh inactive, G9a inh 35.5µM, JMJD2A Tudor inactive, BAZ2B block inactive, PLK1 PBD block 9.47µM and PI5P4K alpha inh inactive.
For Cc1ccc(S(=O)(=O)O)cc1C the results were G9a inh inactive.
`Oc1c(C=C2N=c3ccccc3=N2)sc(=S)n1-c1ccccc1` gave HP1b chromo inh inactive, G9a inh inactive, JMJD2A Tudor inactive, BAZ2B block inactive, PLK1 PBD block inactive and PI5P4K alpha inh inactive.
`C=CCn1c(C)cc(C(=O)CN2C(=O)NC3(CCCc4ccccc43)C2=O)c1C` (stereo not given) gave HP1b chromo inh inconclusive, G9a inh 45µM, JMJD2A Tudor inconclusive, BAZ2B block inconclusive, PLK1 PBD block inactive and PI5P4K alpha inh inactive.
Screening CCc1ccc(OCC(=O)Nc2cc3oc4ccccc4c3cc2OC)c(Br)c1 returned HP1b chromo inh inactive, G9a inh inactive, JMJD2A Tudor inactive and BAZ2B block inactive.
Screening CC(=O)NC1(c2ccccc2)CCN(CC(=O)N2CCC(C)CC2)CC1 returned HP1b chromo inh inactive, JMJD2A Tudor inactive, BAZ2B block inactive, PLK1 PBD block inactive and PI5P4K alpha inh inactive.
c1ccc(CNc2nc(NCc3ccco3)nc(N3CCOCC3)n2)cc1 was read as HP1b chromo inh inactive, JMJD2A Tudor inconclusive, BAZ2B block inconclusive, PLK1 PBD block 30µM and PI5P4K alpha inh inactive.
For CCOc1ccc(C(=O)NN2C(=O)C3C4C=CC(O4)C3C2=O)cc1 (stereo not given) the results were HP1b chromo inh inactive, G9a inh 6.3µM, JMJD2A Tudor inactive, BAZ2B block inactive, PLK1 PBD block inactive and PI5P4K alpha inh inactive.
